The list is not random: actives were taken first. Their share in the collection is about 3.3%.
RE007 growth inh: less growth of the S. pombe RE007 Vpr strain | S. pombe RE007 Vpr strain, BacTiter-Glo ATP luminescence, 24 h | Potency, µM (highest dose often 92.2 µM), actives largely listed as inhibitors | hit rate 0.21% among 360,000 | AID 651644; active means well fitted falling curve with a large enough effect; inconclusive means small, poorly fitted or top-dose-only effect; inactive means no such curve, though single readings can be large or run the other way; further: nearly all actives have a fitted effect of over 50% in size
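Fission yeast strain RE007, carrying one chromosomally integrated HIV-1 vpr copy, was seeded at OD 0.01 in PMG+AL medium with 23 nL pinned compound. After 24 h at 30 °C and 99% humidity, viability was read by BacTiter-Glo luminescence.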
LmPK inhibitor: inhibitors of Leishmania mexicana pyruvate kinase | purified LmPK, Kinase-Glo ATP luminescence, 1 h | AID 1721 | hit rate 0.37% among 290,000 | Potency, µM (doses to about 57.5 µM), actives largely listed as inhibitors | Q27686
Target sequence (Q27686 whole entry, looked up): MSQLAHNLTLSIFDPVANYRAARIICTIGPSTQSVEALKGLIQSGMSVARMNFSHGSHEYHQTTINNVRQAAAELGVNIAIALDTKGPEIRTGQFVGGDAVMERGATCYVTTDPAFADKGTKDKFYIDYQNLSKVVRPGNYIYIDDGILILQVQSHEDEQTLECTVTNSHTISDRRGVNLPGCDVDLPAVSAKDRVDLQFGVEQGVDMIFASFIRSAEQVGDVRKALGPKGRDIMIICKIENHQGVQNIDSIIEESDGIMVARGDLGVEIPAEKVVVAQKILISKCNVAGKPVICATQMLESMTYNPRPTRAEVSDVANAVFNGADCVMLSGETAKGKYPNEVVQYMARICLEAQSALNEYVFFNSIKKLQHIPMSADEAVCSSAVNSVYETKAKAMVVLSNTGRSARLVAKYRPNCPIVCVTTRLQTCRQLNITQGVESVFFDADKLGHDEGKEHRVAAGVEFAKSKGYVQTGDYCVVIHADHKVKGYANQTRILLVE
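Kinase-Glo luminescence read after 1 h RT reaction of 0.1 nM LmPK with 0.5 mM PEP and 0.1 mM ADP. Activity scaled between uninhibited and enzyme-free controls.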
NS1 function inh: influenza NS1 inhibition; Potency, µM (titrated, usually from 46.1 µM); hit rate 0.4% among 270,000; AID 2326; calls by dose curve; further: actives are rising curves; nearly all actives have a fitted effect of over 50% in size
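A cell-based growth assay was used: compounds that relieve NS1-induced slow growth of budding yeast raise OD600. Assay medium was yeast nitrogen base with ammonium sulphate and -URA supplement, pH 6.0, with 2% galactose.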
SARS PLP yeast: inhibitors of SARS-CoV papain-like protease in yeast; S. cerevisiae expressing SARS-CoV PLpro, growth rescue; Potency, µM (top dose mostly 32.9 µM), usual class: activators; hit rate 0.19% among 330,000; AID 485353; calls by dose curve; further: nearly all actives have a fitted effect of over 55% in size
Sm TGR block: blocks Schistosoma mansoni thioredoxin glutathione reductase | purified TGR, DTNB reduction, TNB absorbance 405 nm | Potency, µM (top dose mostly 114 µM), hits mostly inhibitors | hit rate 3% among 360,000 | AID 485364; further: nearly all actives have a fitted effect of over 60% in size
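First, TGR (20 nM dispensed) and NADPH were mixed with compound. Second, a 15 min room-temperature incubation followed. Third, further NADPH and then DTNB were added to start the reaction. Finally, TNB absorbance was monitored kinetically.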
Tb PYK inh: inhibitors of Trypanosoma brucei pyruvate kinase | TbPYK enzyme, Kinase-Glo Plus ATP luminescence, 45 min | Potency, µM (doses to about 76.8 µM), most hits filed as inhibitors | hit rate 0.12% among 410,000; further: nearly all actives have a fitted effect of over 50% in size
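Luminescence from Kinase-Glo Plus, added after a 45-minute room-temperature reaction, served as the end-point read-out. The enzyme and substrate were preincubated with compound before ADP (130 uM final) initiated turnover. Concentration-effect curves came from normalized qHTS data.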
A number is an active result; 0 = inactive; ? = inconclusive; - = not tested or not shown; [ ] = dose if it differs, or a comment. Unless noted, the call rests on the fitted dose curve; in most records, active means well fitted curve in the direction sought with a large enough effect; inconclusive means small, poorly fitted or top-dose-only effect, or another doubt; inactive means no such curve, though single readings can be large; an effect the other way counts as inactive or inconclusive.

SMILES	RE007 growth inh	LmPK inhibitor	NS1 function inh	SARS PLP yeast	Sm TGR block	Tb PYK inh
COC(CNC(=O)c1ccc(CS(=O)(=O)c2ccccc2)o1)OC	0	0	0	0	17.8µM	0
COc1ccc(-c2cn3nc(SCC(=O)Nc4ccc(C)c(Cl)c4)ccc3n2)cc1	-	-	-	-	0	0
O=C(NC1CCCCC1)c1ccc2c(c1)N(Cc1ccccc1Cl)C(=O)c1ccccc1S2	-	-	-	-	0	0
Cc1ccc(/C=C/C(=O)N2CCN(S(=O)(=O)c3ccc(C)c(C)c3)CC2)o1	0	0	0	0	13µM	14µM
O=c1cc(-c2ccc(O)cc2)oc2c(O)c(O)c(O)c(O)c12	0	0	0	0	4µM	0
O=C(c1ccccc1)C(CN1CCCC1)c1ccccc1 (stereo unspecified)	?	0	0	0	44.7µM	0
CS(=O)(=O)c1oc(-c2ccc(F)cc2)nc1S(=O)(=O)c1ccc(Cl)cc1	-	-	-	-	0.71µM	0
CCOC(=O)/C(=C/C=C1\Sc2ccccc2N1CC)C(C)=O	0	0	0	0	0	0
CC(=O)N[C@@H]1C(O[C@H]2O[C@H](C(=O)O)C(O)[C@H](O)[C@H]2O)[C@H](O)[C@@H](CO)O[C@H]1O[C@@H]1C(C(=O)O)O[C@@H](O[C@H]2[C@H](O)[C@@H](CO)OC(O)[C@@H]2NC(C)=O)[C@H](O)[C@H]1O (stereo partly specified)	-	-	-	-	-	0
Cc1ccccc1N(CC(=O)N/N=C/c1cc(Br)c(C)o1)S(C)(=O)=O	0	0	0	0	79µM	0
COc1cc([N+](=O)[O-])cc(/C=N/NC(=O)CC#N)c1O	-	0	-	7.1µM	0	-
Fc1cccc(Cc2c(-c3ccco3)nc3ccc(Br)cn23)c1	0	-	-	-	-	25.1µM
c1ccc(-c2nc(-c3ccncc3)no2)cc1	0	14.1µM	0	-	0	0
N#Cc1c(SCC(=O)Nc2cccc(C(F)(F)F)c2)sc2c(O)cc(=O)[nH]c12	0	0	0	0	31.6µM	0
S=c1c2c(nc3nc[nH]n13)CCC2	?	0	0	0	17.8µM	0
CCOC(=O)/C(=C/C=C1\Sc2cc(C)c(C)cc2N1CC)C(C)=O	0	0	0	0	45µM	0
COc1ccc(C2OCC(C)(C)CO2)cc1OC	0	-	-	-	-	0
CCCN(CCC)C(=O)c1nn(C)c2c1CSc1ccccc1-2	-	-	-	-	0	0
O=C(CNC(=O)c1ccc(Br)cc1)c1ccccc1	0	0	0	0	0	0
Cc1ccc(C(=O)Nc2nc3ccc(S(C)(=O)=O)cc3s2)o1	?	14µM	0	0	0	0
O=C(CCl)NCc1cc(-c2ccc(Cl)cc2)no1	0	0	-	0	32µM	0
Cc1[nH]c(SCC(=O)Nc2cc(S(C)(=O)=O)ccc2Cl)nc1Cc1ccccc1	0	-	-	0	3.5µM	0
CCc1ccc(C(=O)NC(=S)Nc2ccc(N3CCOCC3)cc2)cc1	0	0	0	0	?	0
COc1cc(/C=N/Nc2ccc(F)cc2F)cc(OC)c1O	0	0	0	-	25µM	?
COc1ccccc1N1CCN(CC(O)c2c(C)[nH]c3ccccc23)CC1 (stereo unspecified)	0	0	0	0	15.8µM	0
SMILES	RE007 growth inh	LmPK inhibitor	NS1 function inh	SARS PLP yeast	Sm TGR block	Tb PYK inh
CCSc1ncc(Cl)c(C(=O)N(Cc2ccccc2)c2ccc(OC)cc2)n1	-	-	-	-	0	0
CCS(=O)(=O)N1CCc2cc(C(=O)N3CCN(c4ccccc4)CC3)ccc21	-	-	-	-	0	0
COCc1ccc([C@@H]2C[C@H]3CN(Cc4ccccc4C)C(=O)[C@]34CCCN24)o1	0	0	0	0	0	0
Cc1c(C(=O)N2CCOCC2)sc(NC(=O)CCl)c1C#N	0	0	0	0	40µM	0
O=C1c2cccc3c(O)ccc(c23)C(=O)N1Cc1ccco1	0	0	0	0	6.3µM	0
CCN(CC)c1cc(Cl)c2nonc2c1N	0	0	0	0	0	0
O=C(NC(=S)Nc1cccc(S(=O)(=O)NC2=NCCC2)c1)c1cc(-c2ccco2)nc2ccccc12	0	0	0	0	13µM	0
CCN1CCN(c2oc(/C=C/c3ccc(OC)c(OC)c3)nc2C#N)CC1	-	-	-	-	0	0

Assay outcomes deposited in PubChem by National Center for Advancing Translational Sciences (NCATS).
